Measured values reported in PubChem BioAssay AID720504 (National Center for Advancing Translational Sciences (NCATS), 2013).
Where “and” joins values, the source holds several entries; their conditions need not be identical. Equal values may be shown once. Among all 360,000 compounds or so, about 10,000 (2.8%) were called active. Another 4% or so got no clear call; they are omitted. Calls come from the whole dose curve; as a rule, active = well fitted inhibition curve with a large enough effect; inconclusive = small, poorly fitted or top-dose-only effect; inactive = flat fitted curve, though single readings scatter. Only a selection was taken, and actives are over-represented in it overall.

Molecular target: Serine/threonine-protein kinase PLK1 (Homo sapiens) (UniProt P53350)
Experiment: qHTS for Inhibitors of PLK1-PDB (polo-like kinase 1 - polo-box domain): Primary Screen; note: nearly all actives have a fitted effect of over 65% in size; for max response, negative = inhibition: series mostly up to about 57 µM
Settings: Plk1 PBD binding of FITC phosphopeptide, fluorescence polarization
% is set by controls: 0 for no effect and ±100 for the full control effect; potency is the fitted concentration of half-maximal effect.

Chain of Serine/threonine-protein kinase PLK1 (Homo sapiens) (P53350 whole entry, looked up, the tested form may be a part): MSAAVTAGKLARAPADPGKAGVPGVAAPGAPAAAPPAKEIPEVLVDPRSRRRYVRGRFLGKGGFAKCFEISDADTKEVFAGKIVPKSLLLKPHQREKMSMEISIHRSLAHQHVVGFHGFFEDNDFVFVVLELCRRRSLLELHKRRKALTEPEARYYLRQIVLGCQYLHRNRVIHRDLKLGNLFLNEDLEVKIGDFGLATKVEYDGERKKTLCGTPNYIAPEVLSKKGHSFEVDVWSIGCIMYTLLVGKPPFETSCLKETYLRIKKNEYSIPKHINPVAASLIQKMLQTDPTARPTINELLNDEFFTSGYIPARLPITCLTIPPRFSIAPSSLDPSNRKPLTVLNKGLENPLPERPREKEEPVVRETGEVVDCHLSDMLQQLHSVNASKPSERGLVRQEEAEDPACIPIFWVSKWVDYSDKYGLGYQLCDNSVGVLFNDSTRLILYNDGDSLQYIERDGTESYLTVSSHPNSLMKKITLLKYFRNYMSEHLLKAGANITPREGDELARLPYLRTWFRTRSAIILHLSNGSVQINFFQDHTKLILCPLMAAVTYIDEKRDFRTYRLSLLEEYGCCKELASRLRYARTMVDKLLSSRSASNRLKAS

Row | Structure (SMILES) | max response, negative = inhibition | Potency
1 | CCCCN1CC(C)(C)[C@H](CC(=O)Nc2ccc(Br)cc2)C1=O | 2.01% (inactive) | 
2 | COc1cccc(-c2ccc3c(c2)N(Cc2ccccc2OC)C(=O)C(C)S3)c1 (centres undefined) | 0.113% (inactive) | 
3 | CCOC(=O)N1CCN(CC(=O)c2c(C)[nH]c3ccccc23)CC1 |  | 3.77 µM (active)
4 | CSCCC(NC(=O)COc1ccccc1)C(=O)N1CCN(c2cccc(C(F)(F)F)c2)CC1 (centres undefined) | 10.8% (inactive) | 
5 | CCc1oc(-c2ccc(OC)cc2)c(C(=O)OCCCCCO)c1C(C)OCCO (centres undefined) | -3.22% (inactive) | 
6 | Cc1nn(CC(=O)N2CCCCC2)c(=O)c2nn(-c3ccccc3)c(C)c12 | -14.5% (inactive) | 
7 | CCCCn1nnnc1C1(C)CCC(=O)N1Cc1ccc(OC)c(OC)c1 (centres undefined) | -1.18% (inactive) | 
8 | O=C1NC(c2ccc(-c3ccccc3[N+](=O)[O-])o2)C(C(=O)c2ccc(Cl)cc2)C(O)(C(F)(F)F)N1 (centres undefined) | -5.49% (inactive) | 
9 | C=CCC[C@H](CCCCC)OC(=O)/C=C/[C@H](O)[C@@H](O)C[C@@H](O)CC=C | -13.7% (inactive) | 
10 | CCOc1ccccc1N1CCN(C(=S)Nc2ccc(S(N)(=O)=O)cc2)CC1 | -0.318% (inactive) | 
11 | O=C(COc1ccc(Cl)cc1)N1CCN(c2cccc(C(F)(F)F)c2)CC1 |  | 18.9 µM (active)
12 | O=C(CCC1CCCN(C(=O)Cc2ccc(F)cc2)C1)N1CCN(c2ccccn2)CC1 (centres undefined) | 2.42% (inactive) | 
13 | CCCCC1(C(=O)OCC)NC(c2ccc(O)cc2)C2C(=O)N(c3ccccc3)C(=O)C21 (centres undefined) |  | 11.9 µM (active)
14 | CCc1nc2c(OCC(=O)C(C)(C)C)cccn2c1N(C)C(=O)c1ccccc1F | -11% (inactive) | 
15 | O=C(NCc1cccnc1)c1cc(C2CCCCN2C(=O)CCc2ccccc2)on1 (centres undefined) | -11.3% (inactive) | 
16 | O=C1c2ccccc2C(c2nc3ccccc3[nH]2)N1c1ccccc1 (centres undefined) | 3.28% (inactive) | 
17 | CC(C)C1C(=O)N(Cc2cn(CCC3OCCO3)nn2)CCS(=O)(=O)N1Cc1ccc(-c2ccccc2C(F)(F)F)cc1 (centres undefined) | 0.333% (inactive) | 
18 | NS(=O)(=O)c1ccc(CNC(=O)c2cnccn2)cc1 |  | 16.8 µM (active)
19 | Cc1ccc(NC(=O)c2ccco2)cc1 | -4.07% (inactive) | 
20 | O=C(NC(=S)Nc1ccccc1C(=O)O)c1ccc(-c2ccc(Br)cc2)o1 |  | 13.4 µM (active)
21 | COCCNC(=O)c1cc2c(Br)ccc(Br)c2nc1N | -4.02% (inactive) | 

Row | Structure (SMILES) | max response, negative = inhibition | Potency
22 | CC(=O)c1ccc(N2Cc3ccccc3C2)cc1 | -10.7% (inactive) | 
23 | CCOC(=O)[C@]12CCCC=C1N(CCC1=CCCCC1)C(=O)[C@H](CC(=O)NCCCCc1ccccc1)C2 | -2.05% (inactive) | 
24 | COc1ccc(C(C(=O)NCc2ccccc2)n2c(=O)c(-c3ccccc3)nc3ccccc32)cc1 (centres undefined) | -13.5% (inactive) | 
25 | NC(=O)CSc1nnc(-c2cccc(S(=O)(=O)N3CCOCC3)c2)o1 | -12.4% (inactive) | 
26 | CCOC(=O)[C@]12CCC=C1N(Cc1ccccc1)C(=O)[C@H](CC(=O)N1CCCC1)C2 | -1.56% (inactive) | 
27 | COc1ccccc1CNC(=O)c1ccc(CS(=O)(=O)c2ccccc2)o1 | -4.65% (inactive) | 
28 | CCOc1c(Br)cc(/C=C2\C(=O)N(CCC#N)N=C2C)cc1OC |  | 1.06 µM (active)
29 | CCn1cc(C(=O)NCC2COc3ccccc3O2)c2cc(OC)c(OC)cc2c1=O (centres undefined) | -0.135% (inactive) | 
30 | CCCCC(=O)N(C)c1c(CC)nc2c(OCc3ccc(S(C)(=O)=O)cc3)cccn12 | -6.21% (inactive) | 
31 | COc1cccc(NC(=O)c2nn(C34CC5CC(CC(C5)C3)C4)cc2[N+](=O)[O-])c1 | 1.45% (inactive) | 
32 | CCOC(=O)c1cc(C)nc(S(C)(=O)=O)c1C#N | -3.21% (inactive) | 
33 | CC(C)[C@@H](NC(=O)OC(C)(C)C)C(=O)NCC1CCC(C(=O)N[C@@H](Cc2ccccc2)C(=O)O)CC1 (some centres undefined) | 3.75% (inactive) | 
34 | Cc1sc2ncn(CC(=O)NCCCC(=O)NCc3ccc(F)cc3)c(=O)c2c1C | -9.91% (inactive) | 
35 | CCN1C(=O)N[C@@H](c2ccccc2)C(C(=O)OC)=C1C | -12.3% (inactive) | 
36 | CC1(C(=O)Nc2ccc3c(c2)OCCO3)CN(S(C)(=O)=O)CC(=O)N1Cc1cccc(F)c1 (centres undefined) | -14.7% (inactive) | 
37 | O=[N+]([O-])c1cccc2ncccc12 |  | 3.77 µM (active)
38 | C#Cc1ccc(NC(=O)C2(C)CCN2C(=O)Cc2ccc(-c3ccccc3)cc2)cc1 (centres undefined) | 7.1% (inactive) | 
39 | CCOC(=O)[C@H]1Nc2ccc(Cl)cc2[C@@H]2[C@H]1C1CC(c3ccccc31)N2C(=O)OCc1ccccc1 (some centres undefined) | -10.8% (inactive) | 
40 | CSCCC(C(=O)NC(C)(C)C)n1c(-c2ccccc2)nc2ccccc21 (centres undefined) | -11.3% (inactive) | 
41 | CC1=NN(C(=O)c2ccccc2Br)C(O)(c2cccnc2)C1 (centres undefined) | -6.62% (inactive) | 
42 | CN(C)C(=O)c1cccc(-c2cnc3sc(NCc4ccc5c(c4)OCO5)nn23)c1 | -3.28% (inactive) | 

Row | Structure (SMILES) | max response, negative = inhibition | Potency
43 | CCN(C(=O)COC(=O)Cc1c(F)cccc1Cl)c1c(N)n(Cc2ccccc2)c(=O)[nH]c1=O | 4.8% (inactive) | 
44 | O=C(N=C1SC2CS(=O)(=O)CC2N1Cc1ccccc1)c1ccccc1 (centres undefined) | -10.4% (inactive) | 
45 | Cc1cc(C)c(S(=O)(=O)N2CCOCC2)cc1C |  | 10.6 µM (active)
46 | CCOC(=O)c1cnn2c(SC)ncnc12 | -4.05% (inactive) | 
47 | CCC(C)(C)NC(=O)C(c1cccc(OC)c1OC)N(CC(C)C)C(=O)CCC(=O)Nc1cc(C)on1 (centres undefined) |  | 10.6 µM (active)
48 | COc1ccc(-n2cc(-c3ccccc3)c3c(=S)nc[nH]c32)cc1 | -12.3% (inactive) | 
49 | COc1ccc2cc(C3=CC(=O)C[C@H](c4ccc5c(c4)OCO5)C3)ccc2c1 | 4.54% (inactive) | 
50 | CCCNC(=O)C1(C)CCCN(Cc2cccc(C(F)(F)F)c2)C1 (centres undefined) | -5.05% (inactive) | 
51 | CNS(=O)(=O)c1ccc(NC(=O)C2CC(=O)N(c3ccc(Cl)cc3)C2)cc1 (centres undefined) |  | 26.7 µM (active)
52 | CC(C)(O)C1=C[N+](=O)CC=C1 | -9.3% (inactive) | 
53 | Cc1ccc(Cc2c(-c3ccco3)nc3ccc(Cl)cn23)cc1 |  | 21.2 µM (active)
54 | CC1Cc2[nH][nH]c(=O)c2C(C2CC2)O1 (centres undefined) | -23.1% (inactive) | 
55 | COc1ccc(-c2cc(C(=O)NC(C(=O)O)C(C)C)c(C)o2)cc1OC (centres undefined) | -8.55% (inactive) | 
56 | CCCCCC(=O)N1C[C@H](O)[C@@H](n2cc(COC(=O)c3ccccc3)nn2)C[C@@H]1c1ccc(C)cc1 | -4.42% (inactive) | 
57 | O=S1(=O)CCN(Cc2ccccc2)CC1 | -2.26% (inactive) | 
58 | O=C(Oc1ccccc1C(=S)N1CCCCC1)c1cc([N+](=O)[O-])cc([N+](=O)[O-])c1 |  | 2.12 µM (active) and 2.67 µM (active)
59 | O=C(NCc1ccc(F)cc1)c1cc(C2CCCCN2C(=O)c2cccs2)on1 (centres undefined) | -1.47% (inactive) | 
60 | CC1(C(=O)NCc2cccc3ccccc23)CCN1Cc1ccc(-c2ccccc2)o1 (centres undefined) | -8.62% (inactive) | 
61 | CC(=O)c1ccccc1NC(=O)COC(=O)C1COc2ccccc2O1 (centres undefined) | 4.38% (inactive) | 
62 | Cc1ccc(-n2c(N)c(C(=O)N3CCOCC3)sc2=S)c(C)c1 |  | 18.9 µM (active)
63 | COc1ccc(-c2nc(SCC(=O)N3CCCC3)n[nH]2)cc1 | -1.92% (inactive) | 

Row | Structure (SMILES) | max response, negative = inhibition | Potency
64 | CCCn1c(=N)n(CC(=O)c2ccc(Cl)c(Cl)c2)c2ccccc21 | -14% (inactive) | 
65 | Nc1ncnc2c1ncn2[C@@H]1O[C@H](C(=O)NCC(F)(F)F)[C@@H](O)[C@H]1O | -5.72% (inactive) | 
66 | COC(=O)c1ccc(CN2C(=O)C(Cc3ccccc3)ON=C2c2ncccc2C)o1 (centres undefined) | 5.05% (inactive) | 
67 | O=C(CCN1CCCCC1)Nc1ccc(F)c(F)c1 | -0.714% (inactive) | 
68 | COC(=O)[C@]12CCCCC=C1N(Cc1ccccc1)C(=O)[C@H](CC(=O)NCc1ccc(C)o1)C2 | -1.64% (inactive) | 
69 | Cc1ccccc1S(=O)(=O)NC(=O)C1(C)CCN1C(=O)C1(c2ccccc2)CCCC1 (centres undefined) | 2.57% (inactive) | 
70 | CC(=O)Nc1nc(N(C)C)nc(N(C)C)n1 | 6.17% (inactive) | 
71 | COC(=O)c1c(NC(C)=O)sc(C(=O)Nc2ccccc2OC)c1C |  | 21.2 µM (active)
72 | Cc1ccc(NC(=O)C2CCCN2S(=O)(=O)c2cccc3cccnc23)c(C)c1 (centres undefined) | -3.33% (inactive) | 
73 | CN1OC[C@@H]2CN[C@H](c3ccc(-c4ccccc4)cc3)C[C@@H]21 | 5.71% (inactive) | 
74 | CCc1nnc(SCc2cccc(F)c2)nc1CC | 1.21% (inactive) | 
75 | CSc1nc(C)cc(SC(C(C)=O)C(=O)Nc2ccccc2)n1 (centres undefined) |  | 26.7 µM (active)
76 | CS(=O)(=O)c1ccc(Cl)c(NC(=O)COC(=O)c2ncc(Cl)c(Cl)c2Cl)c1 | -10.8% (inactive) | 
77 | CCOC(=O)c1ccc(NC(=O)C2CC(=O)N(c3ccc4c(c3)OCCO4)C2)cc1 (centres undefined) | -3.19% (inactive) | 
78 | CCc1ccc(-n2c(=S)sc3c(=O)n(-c4ccccc4OC)c(=S)[nH]c32)cc1 |  | 11.9 µM (active)
79 | N#CC1=C(N)N(c2ccccc2)C2=C(C(=O)CCC2)C1c1ccccc1 (centres undefined) | -0.426% (inactive) | 
80 | Cc1cc(Br)cn2c(Cc3ccccc3C(F)(F)F)c(-c3ccc(Cl)cc3)nc12 | 2.92% (inactive) | 
81 | O=C1NC[C@H](CCCCN2CCN(CCc3ccccc3)C(=O)C2=O)N(CC2CCCCC2)C1=O | -4.62% (inactive) | 
82 | COc1cc(N2C(=O)CSC2=S)cc(OC)c1OC | -18.2% (inactive) | 
83 | O=C(NCCCCO)C(F)(F)C(F)(F)C(F)(F)C(=O)NCCCCO |  | 18.9 µM (active)
84 | CC1(C(=O)O)CCN1C(=O)/C=C/c1ccccc1 (centres undefined) | -4.73% (inactive) | 
